Screening data as filed in PubChem.
IEC-6 cytotox: counter-screen for KLF5 inhibitors: cytotoxicity in IEC-6 cells. IEC-6 cytotoxicity, luminescence viability. inhibition, % at 5 µM. 290,000 tested, 0.78% active;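 note: 0% = plate median of test compound wells and 100% = cytotoxic reference compound wells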
BaF3 parental: counter-screen for JAK2V617F inhibitors: parental Ba/F3 viability inhibitors; inhibition, % at 5.6 µM; 220,000 tested, 1.1% active; AID 1486; CellTiter-Glo ATP luminescence;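 active = inhibition above a per-campaign cutoff, the mean inhibition of all tested compounds plus 3 SD, cut at about 27% in these data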;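 note: 0% = DMSO wells and 100% = JAK Inhibitor I control wells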
aSyn UTR inh: MLPCN primary screen, SNCA 5' untranslated region. alpha-synuclein 5'UTR reporter, inhibitor activity. 300,000 tested, 0.82% active. inhibition, % (tested at 7.5 µM); in the data active = inhibition above about 60%; inconclusive = no clear call, values can overlap the other calls;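 note: H4 neuroglioblastoma cells stably carrying SNCA 5'UTR luciferase fusion; 0% = DMSO wells and 100% = positive control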
KLF5 inhibitor: suppresses KLF5 promoter-driven expression. DLD-1 KLF5 promoter-luciferase reporter, luminescence. inhibition, % at 5 µM. 290,000 tested, 0.23% active. AID 1700;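 active = inhibition above a per-plate limit of that plate's mean compound inhibition plus 3 SD, cut at about 60% in these data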;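 note: 0% = DMSO wells and 100% = LY294002 at 200 µM; higher means less KLF5 promoter-driven luciferase light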
APP transl inh: APP translation inhibition | SH-SY5Y APP 5'UTR-luciferase reporter, luminescence | inhibition, % at 2 µM | 190,000 tested, 0.82% active;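 active = inhibition above a set limit, derived from the sample mean plus 3 SD, cut at about 45% in these data; inconclusive = one replicate passes the limit while the other fails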
Ba/F3 V617F tox: lowers viability of Ba/F3 cells expressing EpoR and JAK2V617F; inhibition, % at 5.6 µM; ATP luminescence; 220,000 tested, 1.1% active;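 active = inhibition above the campaign mean plus 3 SD over all tested compounds, cut at about 24% in these data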;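 note: cytokine-independent growth of Ba/F3 cells driven by EpoR plus mutant JAK2; 0% = DMSO-treated cells and 100% = JAK inhibitor I control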
IEC-6 cytotox cf: IEC-6 cytotoxicity, confirmation assay; 1,900 tested, 63% active; IEC-6 rat intestinal epithelial viability, luminescence; inhibition, % at 5 µM; shares compounds with IEC-6 cytotox;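 note: 0% = vehicle and 100% = reference cytotoxic drug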
The depositor's hits bear a star. Shown are actives, neighbours in structure and some others; about 2.2% of the full set was active somewhere. Cut-off read from the data, not from the text of the source, unless noted: active = inhibition above about 22%; inactive = the rest.

How did CC1=CC2/C=C(\C)CCC(O)C(O)/C=C/C(=O)C23C(=O)NC(CC(C)C)C3C1C (configuration not stated) do in these assays?
IEC-6 cytotox: 39*; BaF3 parental: 49*; aSyn UTR inh: 56; KLF5 inhibitor: -11; APP transl inh: 45*; Ba/F3 V617F tox: 89*; IEC-6 cytotox cf: 29*

How did CN1CC2=CC(O)CC3Oc4c(O)ccc(c4[C@]23C)C1 (some centres not stated) do in these assays?
aSyn UTR inh: 3

Results for CCCC[N+]1(C)[C@@H]2CC(OC(=O)[C@H](CO)c3ccccc3)C[C@H]1[C@@H]1O[C@@H]12 (some centres not stated) ?
IEC-6 cytotox: -7; BaF3 parental: -4; aSyn UTR inh: -10; KLF5 inhibitor: -1; APP transl inh: -11; Ba/F3 V617F tox: -3

Results for O=C1CN=C(c2ccc[nH]2)c2cc(Cl)ccc2N1 ?
IEC-6 cytotox: 31*; BaF3 parental: 37*; aSyn UTR inh: 11; KLF5 inhibitor: 4; Ba/F3 V617F tox: 54*; IEC-6 cytotox cf: 22

Results for O=C1NC(=O)N(Cc2ccc(F)cc2)C(=O)/C1=C\c1ccc([N+](=O)[O-])s1 ?
IEC-6 cytotox: -1; BaF3 parental: 1; aSyn UTR inh: 0; KLF5 inhibitor: 12; Ba/F3 V617F tox: -3

Results for Brc1ccc(C2N3CCCN23)cc1 (configuration not stated) ?
IEC-6 cytotox: 1; BaF3 parental: 4; aSyn UTR inh: 0; KLF5 inhibitor: 1; APP transl inh: -10; Ba/F3 V617F tox: 0

How did C/C=C(\C)C(=O)N[C@@H](c1ccccc1)[C@@H](O)C(=O)O[C@H]1C[C@@]2(O)[C@@H](OC(=O)c3ccccc3)C3[C@](C)(C(=O)[C@H](O)C(=C1C)C2(C)C)[C@@H](O)C[C@H]1OC[C@@]31OC(C)=O (some centres not stated) do in these assays?
IEC-6 cytotox: 89*; aSyn UTR inh: 98*; KLF5 inhibitor: 50; IEC-6 cytotox cf: 70*

How did CNCC(C)c1ccccc1 (configuration not stated) do in these assays?
IEC-6 cytotox: 4; BaF3 parental: -2; aSyn UTR inh: -5; KLF5 inhibitor: -26; APP transl inh: -12; Ba/F3 V617F tox: -4

Results for CC[C@@]1(O)C(=O)OCc2c1cc1n(c2=O)Cc2cc3c(NC(=O)CN)cccc3nc2-1 ?
IEC-6 cytotox: 41*; BaF3 parental: 79*; aSyn UTR inh: 71*; KLF5 inhibitor: 20; Ba/F3 V617F tox: 94*; IEC-6 cytotox cf: 26*

What do the screens show for `CC(C)(C)NC(=S)/N=C(\N)N[N+](=O)[O-]`?
IEC-6 cytotox: -6; BaF3 parental: 0; aSyn UTR inh: 22; KLF5 inhibitor: -3; APP transl inh: -9; Ba/F3 V617F tox: 1

What do the screens show for `Nc1cc(Cl)c2nonc2c1[N+](=O)[O-]`?
IEC-6 cytotox: 69*; BaF3 parental: 2; KLF5 inhibitor: 14; APP transl inh: 96*; Ba/F3 V617F tox: 47*; IEC-6 cytotox cf: 30*

Results for CC[n+]1c(/C=C/C=C/c2ccc(N(C)C)cc2)sc2ccccc21 ?
IEC-6 cytotox: 37*; BaF3 parental: 92*; aSyn UTR inh: inconclusive; KLF5 inhibitor: 23; Ba/F3 V617F tox: 99*; IEC-6 cytotox cf: 58*

Results for CCCCN=Cc1c(O)n(-c2c(C)cc(C)cc2C)c(=O)[nH]c1=O ?
IEC-6 cytotox: -1; BaF3 parental: 1; aSyn UTR inh: -2; KLF5 inhibitor: 10; APP transl inh: -5; Ba/F3 V617F tox: -4

What do the screens show for `Cc1ccc(C(=O)COC(=O)Cc2ccccc2)cc1`?
IEC-6 cytotox: 2; aSyn UTR inh: -21; KLF5 inhibitor: -43

How did Cc1nn(Cc2ccc(Cl)cc2Cl)c(Cl)c1C(=O)O do in these assays?
IEC-6 cytotox: -11; BaF3 parental: 4; aSyn UTR inh: 12; KLF5 inhibitor: -13; APP transl inh: 6; Ba/F3 V617F tox: -1

How did COc1cccc(OC)c1C1=NCC(=O)Nc2c1oc1ccc(Br)cc21 do in these assays?
IEC-6 cytotox: 34*; BaF3 parental: 39*; aSyn UTR inh: inconclusive; KLF5 inhibitor: 35; APP transl inh: 93*; Ba/F3 V617F tox: 75*; IEC-6 cytotox cf: 57*
